Data published in PubChem BioAssay (NCI).
Compounds without any hit were thinned out: in the full panel of roughly 83,000, 20% have a hit.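 Testing used 96-well plates and a 48-hour single-concentration exposure. Example: -40 means 40% of the starting cells died.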 Activity calls are given as the source filed them.

Test system: NCI-H23 lung
Experiment: NCI-60 one-dose screen, 48 h (100 = growth as untreated, 0 = no growth, -100 = all killed)
Settings: 10 µM unless noted
Protocol: Growth inhibition of the NCI-H23 human Non-Small Cell Lung tumor cell line is measured as a screen for anti-cancer activity. Cells are grown in 96 well plates and exposed to the test compound for 48 hours. Compounds are tested at a single concentration, which is 10^-5 M for most compounds. The reported endpoint is percent growth (GI% or GIPRCNT), where numbers from 0 - 100% represent growth inhibition, and numbers from -100% - 0 represent cell death. For example, a value of 40 represents 60% growth inhibition. A value of 0 means no net growth occurred over the course of the experiment. A value of -40 indicates 40% of cells at the beginning of the experiment died by the end of the experiment. A value of -100 means all cells are dead at the end of the experiment.
NCI-60 Human Tumor Cell Lines Screen was performed using the standard one-dose NCI protocol, which is described in more detail at https://dtp.cancer.gov/discovery_development/nci-60/default.htm.
Compounds with GIPRCNT values below 10 were considered active. Activity score was based on GIPRCNT using the following formula: […]
Score is 0 for GIPRCNT values of 100 or above, 50 for GIPRCNT values of 0, and 100 for GIPRCNT values of -100.

SMILES	growth
COc1c(F)ccc(C(=O)Nc2ccc3nc(NC(=O)C4CCCN(S(=O)(=O)c5ccc(C(F)(F)F)cc5)C4)sc3c2)c1F (stereo not given)	94.4% (inactive)
COc1ccc(C(=O)/C=C/c2cc3c(cc2Br)OCO3)cc1S(N)(=O)=O	-31.1% (active)
COc1ccc(C(=O)/C=C/c2ccc(Cl)c(Cl)c2)cc1S(N)(=O)=O	-23.6% (active)
S=C(Nc1ccc(OCc2nc3ccccc3[nH]2)cc1)NC1CCCCC1	101% (inactive)
CC12CC[C@@H]3[C@]4(C)COC(c5c(F)cccc5F)O[C@@H]4CC[C@@]3(C)[C@@H]1CC(C1=CCOC1=O)O2 (stereo not given in full)	62.1% (inactive)
COc1ccc(-c2nnc3ccc(N/N=C/c4ccc(C)cc4)nn23)cc1	50.7% (inactive)
O=C1Nc2cc(Cl)ccc2/C1=C/c1cccc(OCc2ccccn2)c1	19.6% (inactive)
Clc1cccc(-c2ccc(OCCCN3CCN(c4ccncc4)CC3)cc2)c1	19.1% (inactive)
COc1c(F)ccc(C(=O)Nc2ccc3nc(NC(=O)C4CCCN(S(=O)(=O)c5ccc(Br)s5)C4)sc3c2)c1F (stereo not given)	82.7% (inactive)
Cc1cc2nc3c4ccccc4n(CCNCCN(C)C)c3nc2cc1C	31.2% (inactive)
O=C(NN1C(=O)/C(=C/C=C/c2ccc([N+](=O)[O-])o2)SC1=S)c1ccc(Cl)cc1	-86.7% (active)
Cc1cc2c(cc1Cl)C(=O)/C(=C/c1ccc(F)cc1)O2	85.8% (inactive)
O=C(C1=CNC(=S)NC1c1ccc(O)cc1)c1cc2ccccc2oc1=O (stereo not given)	102% (inactive)
COc1ccc(C(=O)/C=C/c2cccc(Cl)c2Cl)cc1S(N)(=O)=O	-15.6% (active)
CCN(CC)c1ccnc(CNCCSC(c2ccccc2)(c2ccccc2)c2ccc(OC)cc2)c1	-41.8% (active)
CC1=C(C(=O)c2ccccc2)C(c2cccc3ccccc23)n2c(nc3ccccc32)N1 (stereo not given)	56.5% (inactive)
O=C(NNc1nc2cc(F)ccc2n2c(CN3CC4CNCC4C3)ccc12)c1ccncn1 (stereo not given)	30.7% (inactive)
Cc1cc2c(cc1Cl)C(=O)/C(=C/c1ccccc1)O2	0.835% (active)
OCNc1ccc(-n2cnc3cc(-c4ccc(O)cc4)ccc32)cc1C(F)(F)F	27% (inactive)
CC12CC[C@@H]3[C@]4(C)COC(c5cn[nH]c5-c5ccc(Cl)cc5)O[C@@H]4CC[C@@]3(C)[C@@H]1CC(C1=CCOC1=O)O2 (stereo not given in full)	51.9% (inactive)

SMILES	growth
N#Cc1c(-c2ccc(Cl)cc2)nc2n[nH]c(-c3ccc(Cl)cc3)c2c1-c1cccs1	62.7% (inactive)
CN1CCN(Cc2ccc(C(=O)Nc3cccc(C#Cc4cccc5[nH]nc(N)c45)c3)cc2C(F)(F)F)CC1	-87.3% (active)
Cc1cccc(NC(=O)[C@]23CCC(C)(C)CC2C2=CCC4[C@@]5(C)C[C@@H](O)[C@H](O)[C@@](C)(CO)C5CC[C@@]4(C)[C@]2(C)CC3)c1 (stereo not given in full)	-27.7% (active)
N#Cc1c(-c2ccc(Br)cc2)nc2n[nH]c(-c3ccc(Br)cc3)c2c1-c1ccc(C(F)(F)F)cc1	15% (inactive)
O=C1NC(=O)c2c1c1c3cc(Br)ccc3[nH]c1c1oc3ccc(F)cc3c21	-23.6% (active)
COc1ccc(NC(=O)Cn2c(/C=C/c3cccc([N+](=O)[O-])c3)nc3ccccc3c2=O)cc1	81.7% (inactive)
CC1CCCCN1CCCNC(=O)N/C(N)=N/c1nc2ccccc2s1 (stereo not given)	58.8% (inactive)
C[C@H](Nc1nc(NCCc2ccccc2)nc2ccccc12)c1ccccc1	-85.2% (active)
COc1cccc(-c2c(C#N)c(-c3ccc(Cl)cc3)nc3n[nH]c(-c4ccc(Cl)cc4)c23)c1	64.5% (inactive)
Cn1cc(-c2cc3nc(-c4cn(C)c5ncccc45)cc(N)n3n2)c2ccccc21	55.6% (inactive)
Nc1nnc(-c2c[nH]c3ncc(Br)cc23)c(-c2c[nH]c3ccc(F)cc23)n1	33.3% (inactive)
CN1CCN(c2ccc(C(=O)/C=C/c3cc(C(F)(F)F)cc(C(F)(F)F)c3)cc2)CC1	-66.2% (active)
CC(C)Sc1nc(NCCc2c[nH]c3ccccc23)c(C#N)c(-c2ccccc2)n1	17.9% (inactive)
CC1(c2cc3cc(Cl)ccc3oc2=O)NC(=O)c2c(/C=C/C(=O)OC3CC4CCC3(C)C4(C)C)cccc2N1 (stereo not given)	63.4% (inactive)
Clc1ccc(-c2ccc(OCCCN3CCN(c4ccncc4)CC3)cc2)cc1	50.7% (inactive)
COc1ccc(-c2nc3cc(C)ccc3n2CC(=O)N=Nc2c(O)[nH]c3ccc(OC)cc23)cc1	-65.1% (active)
O=C(Nc1cccc(-n2cnc3cc(-c4ccc(O)cc4)ccc32)c1)C1CC1	40.1% (inactive)
COc1ccc(C2CC(c3ccc(S(=O)(=O)NCCNc4nc(Nc5ccc(F)cc5)nc(N(C)C)n4)cc3)=Nc3c(N)nc(N)nc3N2)cc1 (stereo not given)	90.4% (inactive)
COc1cc(-c2ccc(/C=N/NC(=O)c3[nH]c4ccc(Br)cc4c3-c3ccccc3)o2)cc(OC)c1OC	53.9% (inactive)
COc1cc(OC)cc(-c2cc3ccc(N(C)C)cc3c(=O)[nH]2)c1	44.1% (inactive)
